Screens from PubChem BioAssay.
ALDH1A1 inh – blocks purified human ALDH1A1 activity. P00352. Purified ALDH1A1, NADH fluorescence, propionaldehyde substrate. Potency, µM (highest dose often 75.3 µM), for inactives: at the top dose activity, negative = inhibition, actives largely listed as inhibitors. hit rate 7.3% among 220,000. AID 1030; active = well fitted inhibition curve with a large enough effect, not every such curve was filed as active; inconclusive = small, poorly fitted or top-dose-only effect, or another doubt; inactive = no such curve, though single readings can be large or run the other way;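 note: potency is the fitted concentration of half-maximal effect; plate controls were no enzyme wells and a reference inhibitor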
Target sequence (P00352 whole entry, looked up): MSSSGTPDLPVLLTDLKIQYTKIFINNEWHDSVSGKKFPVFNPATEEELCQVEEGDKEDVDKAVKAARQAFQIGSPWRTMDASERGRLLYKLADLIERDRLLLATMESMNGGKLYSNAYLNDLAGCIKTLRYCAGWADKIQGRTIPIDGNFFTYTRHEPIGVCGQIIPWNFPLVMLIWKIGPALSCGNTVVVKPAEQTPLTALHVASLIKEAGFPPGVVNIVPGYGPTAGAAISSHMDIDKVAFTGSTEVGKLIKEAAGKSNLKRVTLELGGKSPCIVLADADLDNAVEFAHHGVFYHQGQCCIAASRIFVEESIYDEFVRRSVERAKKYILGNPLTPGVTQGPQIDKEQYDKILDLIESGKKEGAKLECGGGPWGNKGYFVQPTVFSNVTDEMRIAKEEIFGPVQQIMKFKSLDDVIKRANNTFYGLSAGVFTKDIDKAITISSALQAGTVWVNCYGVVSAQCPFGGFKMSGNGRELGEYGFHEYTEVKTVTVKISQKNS
IMPase cell inh – membrane-permeable compound that blocks inositol monophosphatase. inhibition (IP1 accumulation), % at 46.1 µM. P97697. 120,000 tested, under 10 active. AID 901. CHO-M1 cells, IP1 accumulation, HTRF TR-FRET ratio; active = well fitted curve in the direction sought with a large enough effect in the signal ratio, not every such curve was filed as active; inconclusive = small, poorly fitted or top-dose-only effect, or a change in a side signal; inactive = no such curve, though single readings can be large or run the other way; the % refers to the signal ratio;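 note: cells stimulated with carbachol in lithium chloride buffer; plate controls were DMSO basal wells for no effect and reference inhibitor wells for full effect; higher means more IMPase inhibition seen as more IP1 and lower FRET ratio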
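The IP-One HTRF competitive assay in carbachol-stimulated CHO-M1 cells quantifies cellular IP1. Compounds spanned up to 46 uM final, and activity is expressed as AC50 from concentration-response fits of the ratio and donor data.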
HPGD inh – HPGD (human) dehydrogenase inhibition | P15428 | purified HPGD, NADH fluorescence kinetic, PGE2 substrate | Potency, µM, inactives show top-dose activity change, negative = inhibition, most hits filed as inhibitors | hit rate 4.3% among 150,000 | AID 894; active = well fitted inhibition curve with a large enough effect, not every such curve was filed as active; inconclusive = small, poorly fitted or top-dose-only effect, or another doubt; inactive = no such curve, though single readings can be large or run the other way; note: potency is the fitted concentration of half-maximal effect
Target sequence (P15428 whole entry, looked up): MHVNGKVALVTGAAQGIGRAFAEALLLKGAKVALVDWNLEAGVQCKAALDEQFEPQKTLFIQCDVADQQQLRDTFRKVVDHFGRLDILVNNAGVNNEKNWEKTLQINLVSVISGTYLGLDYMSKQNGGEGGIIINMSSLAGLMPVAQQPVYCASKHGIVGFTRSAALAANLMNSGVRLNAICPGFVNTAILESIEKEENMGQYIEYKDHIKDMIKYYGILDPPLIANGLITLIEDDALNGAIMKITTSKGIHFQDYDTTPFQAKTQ
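NADH formation kinetics: reaction with 30 uM PGE2 and 1 mM NAD+ (final), 20 nM enzyme, Tris-HCl pH 8 with Tween 20, after 15 min compound preincubation at room temperature. Fluorescence change, last versus first of five reads.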
PNC assembly inh – perinucleolar compartment assembly inhibition; PC3M PTB-GFP, PNC prevalence imaging, 16 h; stronger effect = lower value; activity change (PNC), negative = inhibition, % at 10 µM; hit rate 3.1% among 140,000; AID 2417;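 active = readout at or below -70, meaning at least 70% loss of cells showing the perinucleolar compartment, a nuclear body marking cancer cells; inconclusive = readout between -30 and a set limit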;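 note: plate controls were DMSO wells for no effect and camptothecin positive control wells for full effect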
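Read-out is percentage of cells bearing a perinucleolar compartment, from automated 20x imaging of fixed, Hoechst-stained PC3M PTB-GFP cells. Cells were seeded 4 h, then exposed 16 h to compound (23 nl of library stock) in duplicate plates.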
IMPase Li cell – cell-permeable IMPase inhibitors with lithium potentiation | Potency, µM (doses to about 59.4 µM), for the others: top-dose activity, negative = IMPase inhibition, hits mostly inhibitors | hit rate 0.35% among 210,000 | CHO-M1 cells, IP1 TR-FRET (IP-One), carbachol + lithium | AID 1457;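 note: IP1 builds up when IMPase is blocked and the TR-FRET signal falls; potency is the fitted concentration of half-maximal effect; plate controls were basal vehicle for no effect and high inhibitor control for full effect; nearly all actives have a fitted effect of over 50% in size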
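Test compounds were applied to CHO-M1 cells previously cultured for 16–30 h at 2000 per well. A small lithium amount accompanied them; after 30 min at 37C, IP1 was quantified by TR-FRET.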
ALOX12 inhib – inhibitors of human 12-lipoxygenase (ALOX12) | AID 1452 | hit rate 0.12% among 150,000 | purified 12-hLO, xylenol orange hydroperoxide absorbance | P18054 | Potency, µM (series often up to 57.1 µM), inactives show at the highest dose activity change, negative = inhibition, usual class: inhibitors; note: potency is the fitted concentration of half-maximal effect; nearly all actives have a fitted effect of over 55% in size
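Hydroperoxide formation by human 12-lipoxygenase from 40 uM arachidonic acid was followed colorimetrically via ferric-xylenol orange complex, using the 573/405 nm absorbance ratio. Enzyme concentration was 150 nM, with 30 min reaction at room temperature.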
* marks the source's active call; other numbers are inactive results; u = inconclusive; x = not tested or not shown; [ ] = dose if it differs, or a comment. The list is not random: actives were taken first. Their share in the collection is about 11%. Unless noted, calls come from the whole dose curve; as a rule, active = well fitted curve in the direction sought with a large enough effect; inconclusive = small, poorly fitted or top-dose-only effect, or another doubt; inactive = no such curve, though single readings can be large; an effect the other way counts as inactive or inconclusive. Unless noted, % is set by controls: 0 for no effect and ±100 for the full control effect.

SMILES	ALDH1A1 inh	IMPase cell inh	HPGD inh	PNC assembly inh	IMPase Li cell	ALOX12 inhib
Cc1onc(-c2ccccc2)c1C(=O)Nc1nnc(N2CCCCCC2)s1	u	-4	-17%	-108*	12%[38.3 µM]	6%
Cc1ccccc1C(=O)N1CCN(c2ccccn2)CC1	u	0	-28%	-9	13%	8%
NC(=O)c1cc[n+](CC2=C(C(=O)O)N3C(=O)[C@@H](NC(=O)[C@H](c4ccccc4)S(=O)(=O)[O-])[C@@H]3SC2)cc1	-3%[20.9 µM]	2[20.6 µM]	-6%	x	1%	-7%[25.6 µM]
CCCC(=O)c1ccc2c(c1)OCCO2	3%	-1	28µM*	-27	23%[38.3 µM]	-3%
O=c1cc(Nc2ccc3c(c2)OCCO3)[nH]c(=O)n1C1CCCCC1	1µM*	-4	-19%	-23	7%	3%
CC(=O)n1cc([C@@H]2C=C(C(=O)N3CCN(Cc4ccc5c(c4)OCO5)CC3)O[C@H](OCCCCO)C2)c2ccccc21	1%	x	x	x	9%	x
C=C(C)COc1ccc(-c2[nH]ncc2Oc2ccccc2OCC)c(O)c1	1.6µM*	12	18µM*	-117*	14%[38.3 µM]	u
CC(NC(=O)C1CCCN(S(=O)(=O)c2cnc[nH]2)C1)c1ccccc1 (stereo not given)	12%	8	-7%	-81*	-5%[38.3 µM]	u
O=[N+]([O-])c1ccc2c(c1Nc1ccccc1)=NC1(CCCCC1)N=2	-14%	7	-10%	-109*	9%[38.3 µM]	4%
Cc1ccc(Nc2c([N+](=O)[O-])c(=O)oc3ccccc23)cc1	u	x	x	x	21%	x
O=C(COC(=O)CNS(=O)(=O)c1ccc2ccccc2c1)Nc1ccc2c(c1)OCO2	-5%	-4	-5%	36	-2%	1%
CC(C)=CCC/C(C)=C/CO/N=C1/C[C@@H](O)[C@@H](O)[C@@H]2[C@H]3C(=O)N(c4ccc(F)cc4F)C(=O)[C@@H]3CC[C@@H]12	-4%[13.5 µM]	x	x	x	x	x
Cc1sc(NC(=O)C2CC=CCC2C(=O)O)c(C(=O)OC(C)C)c1C (stereo not given)	1%	-4	-13%	-5	-2%[38.3 µM]	6%
COc1ccccc1NC(=O)c1ccc(NC(=O)COC(=O)C(C)C)cc1	0.89µM*	-9	-4%	7	-3%	-2%
N#CC(c1ccc(Cl)cc1)c1ncc(C(F)(F)F)cc1Cl (stereo not given)	6%	3	-8%	10	8%[38.3 µM]	-3%
COc1ccccc1-n1c(SCC(=O)Nc2ccc(C)cc2)nc(O)cc1=O	u	0	-13%	14	21%[38.3 µM]	0.079µM*
CC(C)c1ccccc1NC(=O)COC(=O)C1(C)CC1(Cl)Cl (stereo not given)	3%	x	x	x	12%	x
S=c1[nH]nc(-c2ccncc2)n1/N=C/c1ccccc1	u	2	32µM*	-28	-3%	-5%
O=c1oc2ccccc2c(NC(c2ccccc2)c2ccccc2)c1[N+](=O)[O-]	22µM*	x	-15%	9	8%	-5%
CS(=O)(=O)Nc1cccc(-c2nccc(Nc3ccc(F)cc3)n2)c1	4%	x	x	x	19%	x
O=c1cnc2cncnc2n1Cc1ccc(F)cc1	10µM*	x	x	x	-3%	x
COc1ccc(CC(=O)NC2CCN(Cc3nnnn3C(C)(C)C)CC2)cc1OC	25µM*	0	-6%	u	25%[38.3 µM]	8%
CC1=C(C(=O)Nc2ccc(Cl)cc2)C(c2cccs2)n2nc(SCc3cccc(C)c3)nc2N1 (stereo not given)	x	-3	x	x	x	x
CC1SC(c2ccc(Cl)cc2Cl)NC1=O (stereo not given)	10%	-12	-2%	25	-5%	-5%
CC1CCN(C2CC(=O)N(c3ccccc3)C2=O)CC1 (stereo not given)	28µM*	x	x	x	2%	x
SMILES	ALDH1A1 inh	IMPase cell inh	HPGD inh	PNC assembly inh	IMPase Li cell	ALOX12 inhib
COC(=O)CCC(NC(=O)c1cc(-c2ccc3c(c2)OCCO3)oc1C)C(=O)OC (stereo not given)	20µM*	4	-20%	-10	-3%[38.3 µM]	-5%
Fc1ccc(N2CCN(Cc3cn[nH]c3-c3ccccc3)CC2)cc1	14µM*	x	x	x	x	x
Cc1ccc(/C=C(\C#N)C(=O)N2CCCC2)c(C)c1	-3%	x	x	x	-2%	x
O=C(NNc1c(Cl)cc(Cl)cc1Cl)C1CCC1	16%	x	32µM*	32	-1%	-1%
CC(C)OC(=O)CSc1nc2ccccc2s1	11µM*	3	16µM*	-24	21%[38.3 µM]	-3%
COc1ccccc1OCC(=O)NNC(=S)NC(=O)c1ccco1	28µM*	-3	-18%	u	22%[38.3 µM]	-5%
COc1cc(/C=C2/NC(=O)N(Cc3ccccc3F)C2=O)cc(OC)c1OC	2.5µM*	x	x	x	-2%	x
CCCOc1ccc(CN(CCC#N)C(=S)NC(=O)c2ccccc2)cc1	-4%	x	28µM*	u	-6%	-5%
Cc1cccc(Nc2nnc(-c3ccc(N4CCOCC4)c([N+](=O)[O-])c3)c3ccccc23)c1	u	x	-26%	u	-1%	-3%
C=CCN1C(=O)C2(c3ccccc31)C1CCCC=C1C(C#N)=C(N)C2(C#N)C#N (stereo not given)	10µM*	5	-13%	-29	4%	-23%
CS(=O)(=O)c1ccc(C(=O)Nc2cc(S(C)(=O)=O)ccc2Cl)cc1	6%	5	x	11	x	-4%
COC(=O)c1c(O)c2ccccc2[nH]c1=O	-9%	-2	-17%	8	26%[38.3 µM]	2%
Cc1ccc(C(O)(COC(=O)C(C)C)COC(=O)C(C)C)c(O)c1	7.9µM*	x	x	x	8%	x
Cc1ncc(CC(=O)n2cc(C(=O)c3cc(F)ccc3O)cn2)s1	7.9µM*	8	-15%	73	18%[38.3 µM]	1%
COc1cc2c(cc1OC)[C@H](c1ccccc1)CN(C)CC2	x	4	x	x	x	-3%
O=C(CCc1ccc(S(=O)(=O)N2CCOCC2)cc1)OCc1nc2ccccc2s1	7.9µM*	12	-11%	-4	12%[38.3 µM]	-12%
COc1cccc([C@@H]2Oc3ccc(Br)cc3[C@H](O)[C@H]2O)c1	-1%	x	-14%	x	-5%	x
Cn1c(=O)c2c(nc(NCc3ccc4c(c3)OCO4)n2Cc2ccccc2)n(C)c1=O	u	12	-1%	36	21%[38.3 µM]	-7%
CC(=O)[C@]1(O)Cc2c(O)c3c(c(O)c2[C@@H](O[C@H]2C[C@H](N)[C@H](O)[C@H](C)O2)C1)C(=O)c1c(O)cccc1C3=O	-4%	x	-3%	x	31%	-4%[0.00818 µM]
CC1(C)C(=O)NC2=C1C(=O)C(=O)c1ccccc12	28µM*	u	-11%	x	89%	-13%
Cc1cc2nc(-c3cc(NC(=O)c4cc5ccccc5o4)ccc3Cl)oc2cc1C	x	-7	x	x	x	x
COC(=O)C/C=C/[C@@H](C)[C@H](NC(=O)OCC(Cl)(Cl)Cl)c1cccc(OC)c1	-8%	x	-4%	x	-4%	x
CCn1c(SCC(=O)Nc2ccc(NC(=O)c3ccco3)c(OC)c2)nc2ccccc2c1=O	u	5	u	-28	13µM*	-1%
CN(C)S(=O)(=O)N1CCCC(C(=O)c2ccc(C(F)(F)F)cc2)C1 (stereo not given)	1%	x	x	x	11%	x
Cc1ccc(Cn2nnnc2CN2CCC(O)(c3cccnc3)CC2)cc1	u	x	x	x	6%	x
Cc1ccc(NC(=S)NCC23C=CC(O2)C2C(=O)N(c4ccc(C)cc4)C(=O)C23)cc1 (stereo not given)	1.3µM*	x	u	-18	3%	-21%
C=CCN1C(=O)CSc2ccc(C(=O)NCCC3=CCCCC3)cc21	13µM*	-3	-14%	-7	34%[38.3 µM]	4%
CCCN(CCC)C(=O)[C@@H](CCC(=O)O)NC(=O)c1ccccc1	19%[20.9 µM]	-4[20.6 µM]	-7%	x	-3%	2%[25.6 µM]
COC(=O)/C=C/c1ccc(C(=O)NCC(=O)N[C@@H](CCC(=O)OC)C(=O)N[C@@H](CC(C)C)C(N)=O)cc1	u	x	x	x	-1%	x
